# High-throughput results as filed in PubChem.
# An excerpt weighted towards active compounds, which were near 12% of everything screened.
# PLK1 PBD inh = blocks phosphopeptide binding to human PLK1 polo-box domain; P53350; Plk1 PBD binding of FITC phosphopeptide, fluorescence polarization; Potency, µM, for the others: max response, negative = inhibition, actives largely listed as inhibitors; actives 2.8% (n = 360,000); AID 720504; also: series mostly up to about 57 µM; % is scaled to controls: 0 for no effect and ±100 for the full control effect; nearly all actives have a fitted effect of over 65% in size
# Target sequence (P53350 whole entry, looked up, the tested form may be a part): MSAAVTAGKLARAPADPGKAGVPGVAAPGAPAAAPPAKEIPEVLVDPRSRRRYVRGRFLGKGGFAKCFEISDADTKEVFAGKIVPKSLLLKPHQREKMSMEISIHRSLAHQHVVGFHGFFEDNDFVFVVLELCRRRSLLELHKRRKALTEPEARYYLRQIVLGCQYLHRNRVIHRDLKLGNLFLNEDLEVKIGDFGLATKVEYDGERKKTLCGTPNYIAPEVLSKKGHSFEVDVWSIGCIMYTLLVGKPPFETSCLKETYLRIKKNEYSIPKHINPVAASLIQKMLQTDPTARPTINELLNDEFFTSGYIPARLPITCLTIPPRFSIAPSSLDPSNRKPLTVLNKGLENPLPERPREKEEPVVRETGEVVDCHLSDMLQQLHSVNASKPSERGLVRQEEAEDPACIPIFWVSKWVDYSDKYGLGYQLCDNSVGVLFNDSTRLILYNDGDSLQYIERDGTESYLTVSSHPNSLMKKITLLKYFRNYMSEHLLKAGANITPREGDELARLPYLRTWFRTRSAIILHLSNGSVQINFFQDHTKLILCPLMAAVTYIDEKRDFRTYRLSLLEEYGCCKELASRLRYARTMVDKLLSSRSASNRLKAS
# Sfp inh = inhibitors of Bacillus subtilis Sfp phosphopantetheinyl transferase; Q9F4F7; Biochemical Sfp PPTase activity, qHTS; Potency, µM, without a hit: largest response in the series, negative = inhibition, usual class: inhibitors; actives 3.5% (n = 310,000); AID 1490;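 also: the enzyme is Sfp with the accession as filed and its product quenches rhodamine fluorescence; 0% = enzyme reaction without inhibitor and -100% = no enzyme wells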
#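 Fluorescence-quenching assay: 15 nM Sfp-PPTase preincubated 15 min at room temperature with compound, then 5 uM rhodamine-CoA and 12.5 uM BHQ-2-labelled YbbR peptide added. Fluorescence (ex 525/em 598 nm) read at start and after 30 min; difference gives rate.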
# G9a block = inhibitors of human histone lysine methyltransferase G9a; G9a H3K9 monomethylation, AlphaScreen, 2 h; Potency, µM (doses to about 102 µM), without a hit: top-dose activity, negative = inhibition, most hits filed as inhibitors; actives 8.8% (n = 350,000); AID 504332; also: % is scaled to controls: 0 for no effect and ±100 for the full control effect; nearly all actives have a fitted effect of over 75% in size
#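 Chemiluminescent proximity detection of H3K9 monomethylation, read after 10 min bead incubation in the dark. Reaction: 20 nM G9a, 500 nM biotin-H3K9 peptide, 20 uM SAM cofactor, 2 h, room temperature, following 15 min enzyme-compound preincubation.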
# HP1b chromo inh = inhibitors of HP1-beta chromodomain binding to methylated histone tails; Potency, µM (top dose mostly 114 µM), for the others: top-dose activity change, negative = inhibition, actives largely listed as inhibitors; AlphaScreen HP1-beta / biotin-H3K9me3 peptide binding; actives 0.56% (n = 390,000); AID 540317; P83916; also: nearly all actives have a fitted effect of over 70% in size
# Target sequence (P83916 whole entry, looked up): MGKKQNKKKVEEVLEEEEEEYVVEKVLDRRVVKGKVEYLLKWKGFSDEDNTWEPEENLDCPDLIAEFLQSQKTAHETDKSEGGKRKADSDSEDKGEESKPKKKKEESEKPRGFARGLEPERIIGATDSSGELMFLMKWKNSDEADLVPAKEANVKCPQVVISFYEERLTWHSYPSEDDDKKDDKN
#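 AlphaScreen: HP1-beta (50 nM) preformed 30 min with biotin-H3(1-18)K9me3 peptide (50 nM) in PBS pH 7.4, 0.01% Tween-20. Compound added for 30 min at RT, then streptavidin donor/nickel chelate acceptor beads (10 ug/mL) for 30 min.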
# BAZ2B inh = inhibitors of human BAZ2B bromodomain; Q9UIF8; AlphaScreen BAZ2B-H3K14Ac peptide displacement; Potency, µM (series often up to 114 µM), inactives show top-dose activity change, negative = inhibition, actives largely listed as inhibitors; actives 4.4% (n = 360,000); AID 504333; also: % is scaled to controls: 0 for no effect and ±100 for the full control effect; nearly all actives have a fitted effect of over 60% in size
#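 Complex of BAZ2B and biotin-H3K14Ac (50 nM apiece) forms over 30 min at RT, then faces library compounds up to 110 uM for another 30 min; AlphaScreen beads added, 20 min dark incubation, luminescence read.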
# JMJD2A Tudor = blocks the human JMJD2A Tudor domain; O75164; AlphaScreen JMJD2A-Tudor / H3K4me3 peptide binding; Potency, µM (titrated, usually from 114 µM), for inactives: at the highest dose activity change, negative = inhibition, most hits filed as inhibitors; actives 4.4% (n = 390,000); AID 504339; also: % is scaled to controls: 0 for no effect and ±100 for the full control effect; nearly all actives have a fitted effect of over 50% in size
# Numbers without * were called inactive; ? = inconclusive; . = no result shown; [ ] = remark or other dose. Calls follow the shape of the dose curve; as a rule, active = well fitted curve in the direction sought with a large enough effect; inconclusive = small, poorly fitted or top-dose-only effect, or another doubt; inactive = no such curve, though single readings can be large; an effect the other way counts as inactive or inconclusive. Potency is read from the fitted curve at half-maximal effect.
SMILES,PLK1 PBD inh,Sfp inh,G9a block,HP1b chromo inh,BAZ2B inh,JMJD2A Tudor
COc1cc(NC(=S)Nc2cccnc2)cc(OC)c1OC,-7.3%,?,50.1µM*,23.0%,-4.9%,-22.7%
Cc1cccc(CN(C)CCc2ccccn2)c1,-1.5%,-20.2%,?,?,?,3.16µM*
Clc1cc(Br)ccc1OCCCn1ccnc1,-1.4%,-13.3%,?,?,50.1µM*,22.4µM*
CCCCOC(=O)n1c(=S)oc2cc(Cl)ccc21,?,56.2µM*,-0.7%[0.501 µM],-9.8%,1.1%,-17.9%
COc1ccc(NC(=O)CN(C)C(=O)Cc2ccc(-c3ccccc3)cc2)cc1,-5.8%,.,?,21.0%,5.9%,100µM*
CC(C)(C)CNc1cc(N2CCOCC2)ccc1[N+](=O)[O-],-4.9%,0.9%,31.6µM*,-16.5%,?,?
CNCc1nc2ccccc2[nH]1,?,?,.,65.6%,?,?
Cc1ccccc1OCC(=O)Nc1ccc(OCc2cc(=O)n3ccccc3n2)cc1,.,.,-12.6%[59 µM],24.7%[57 µM],1.9%,-17.9%
COc1ccc(C(C)C)cc1S(=O)(=O)Nc1cccnc1,-6.6%,.,.,.,.,.
COc1ccc(-c2nc3ncccn3c2Nc2ccc3c(c2)OCCO3)cc1,-10.0%,-13.4%,-32.7%[59 µM],57.5%,-11.6%,-17.6%
COC(=O)N/N=C\c1c(C)[nH]n(-c2ccccc2)c1=O,-19.5%,-18.4%,1.78µM*,14.4%,?,?
CC(C)CC(=O)Nc1ccc(C(=O)COC(=O)C2CC(=O)N(Cc3ccccc3)C2)cc1 (stereo not given),-5.2%,.,-22.2%[59 µM],22.9%,6.5%,-2.7%
CCOC(=O)C1=C(N)N2C(=O)C(C)SC2=C(C(=O)OC)C1c1cccc(OC)c1 (stereo not given),-2.8%,-8.3%,7.7%,23.9%,-7.8%,-22.1%
Cc1ccc(NC(=O)COC(=O)CCn2c(C)csc2=O)c([N+](=O)[O-])c1,-8.0%,.,?,-12.4%,-36.4%,-28.2%
CCN(CCO)c1nc(SC)nc2c1sc1nc(-c3ccco3)c3c(c12)CCC3,?,?,?,5.7%,50.1µM*,-9.7%
COc1cc(C=C(C#N)C(=O)c2ccccc2)cc(OC)c1OC,3.77µM*,.,.,.,.,.
Cc1ccc(S(=O)(=O)N(CC(=O)NCCSCc2ccco2)c2ccc(F)cc2)cc1,.,56.2µM*,.,.,?,.
CCc1cccc(NC(=O)CS(=O)Cc2nc(-c3ccc(C)cc3)oc2C)c1 (stereo not given),-4.2%,-9.6%,44.7µM*,0.8%,-38.9%,-29.2%
O=c1[nH]c(=O)c2[nH]c(=O)n(-c3ccccc3)c2[nH]1,-9.7%,.,.,2.0%,.,-6.3%
N#Cc1nc(Nc2ccc(-c3ccccc3)cc2)nc(NC2CCCC2)n1,.,.,.,.,.,-20.5%
COc1cccc(Nc2nc(-c3sc(N)nc3C)cs2)c1,?,-9.7%,?,?,39.8µM*,?
Cc1ccccc1-n1nc2c(c1NC(=O)c1cc3ccccc3o1)CS(=O)(=O)C2,-12.6%,.,44.7µM*,14.7%,-2.7%,-21.9%
CCCCC#CC1C=CC(Oc2ccc(OC)cc2)C(CO)O1 (stereo not given),.,7.2%,.,.,.,.
CCCNC(=O)CC(NS(=O)(=O)c1ccc(NC(C)=O)cc1)C(C)C (stereo not given),-8.2%,23.3%,-22.6%,43.7%,0.4%,3.5%
Cc1ccc(C(=O)COC(=O)c2ccncc2)cc1[N+](=O)[O-],3.2%,12.8%,14.3%[59 µM],29.5%,-4.5%,-7.6%
SMILES,PLK1 PBD inh,Sfp inh,G9a block,HP1b chromo inh,BAZ2B inh,JMJD2A Tudor
COc1cccc(/C=N/n2c(COc3ccccc3)n[nH]c2=S)c1,23.8µM*,?,1.78µM*,?,?,79.4µM*
C#CCOCCOCCOCCNc1nc(N2CCN(C(=O)[C@H](CCCCN)n3cc(C(N)COC(=O)C(F)(F)F)nn3)CC2)nc(N2CCN(C(=O)[C@H](CCCCN)n3cc(C(N)CC(C)C)nn3)CC2)n1 (stereo not given in full),.,11.0%,?,.,79.4µM*,.
Cc1cccc(C)c1NC(=O)CN(C)C(=O)C1CC1C (stereo not given),5.7%,.,-3.4%[59 µM],20.6%,-4.5%,-12.5%
O=C(O)/C=C/C(=O)Nc1ccc(OC(F)(F)Cl)cc1,-8.3%,10.8%,44.7µM*,27.4%,-38.6%,0.0%
N#Cc1ccc(CN2CC[C@@]3(CCCN(C(=O)c4ccncc4)C3)C2)cc1,.,20.0%,4.6%[12.7 µM],.,.,.
O=C(c1cccc(F)c1)N1CCC2(CCN(Cc3cc(C(F)(F)F)cc(C(F)(F)F)c3)CC2)CC1,.,21.5%,?,.,.,.
COc1ccc(C2=C(N3CCN(c4cccc(C)c4C)CC3)c3ccccc3C2=O)cc1,.,.,3.16µM*,?,2.24µM*,5.01µM*
CCn1c(SCC(=O)NCCOC)nc2sc(C)c(C)c2c1=O,.,44.7µM*,-2.8%[12.7 µM],.,-0.8%,.
COc1cc(C)ccc1OCCOCCOc1ccccc1[N+](=O)[O-],-8.0%,-1.1%,-4.5%[59 µM],28.2%,3.5%,-10.6%
Cc1ccc(S(=O)(=O)N2CCN(C(=O)CC(C)n3nc(C)c(Cl)c3C)CC2)cc1C (stereo not given),-2.5%,-6.6%,.,18.3%,-24.5%,-5.5%
CC1C=CCC2C(=O)N(c3cccc(C(=O)Nc4ccc(Br)cc4)c3)C(=O)C12 (stereo not given),-12.4%,-5.3%,.,11.2%,-7.1%,-14.7%
CCOC(=O)c1[nH]c2ccccc2c1NC(=O)c1ccccc1OCC,.,.,-33.1%[59 µM],26.6%,-11.4%,-33.1%
Cn1sc(=O)n(Cc2ccccc2)c1=O,.,0.141µM*,.,.,.,.
Cc1ccc(NC(=O)Cc2ccccc2)c(C)c1,.,-10.4%,-1.8%[59 µM],.,-2.8%,.
COc1ccc(CNC(=O)C2CCN(c3nc(-c4ccccc4)nc4c3CCC4)CC2)cc1,7.5%,50.1µM*,26.1%,26.9%,-23.3%,-19.3%
Cc1cc(C)c(O)c(N)c1,.,20µM*,2.24µM*,.,?,.
Brc1cccc(OCCN2CCCCC2)c1,1.2%,?,7.08µM*,?,?,20µM*
COc1cc2c(C=O)c3c4c(cc(OC)c(OC)c4c2cc1OC)CCN3C,.,-19.4%,.,.,.,.
COc1ccc(-n2c(=O)c3ccccc3n(CC(=O)Nc3cccc(OC)c3)c2=O)cc1,-20.8%,16.0%,-32.1%,-6.7%,6.7%,-4.4%[11.4 µM]
N#Cc1nc(COc2ccc(-c3ccccc3)cc2)oc1N1CCC(C(N)=O)CC1,.,.,.,9.6%,.,-30.5%
